Screening data as filed in PubChem BioAssay.
Compounds with a hit are over-represented: about 1.2% of the library has one in this group of screens.
Efflux pump mplx = antifungal efflux pump inhibition, Nile Red retention; S. cerevisiae Candida pump triplex; inhibition, % at 10 µM; actives 0.44% (n = 330,000); AID 485275;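 active = plate passing quality check with inhibition over a set limit, or well fluorescence over plate mean plus 4 SD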;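 note: Nile Red retained in pooled yeast measured as flow cytometry median fluorescence; higher means more Nile Red kept so more efflux inhibition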
LRH-1 inv ag = NR5A2 inverse agonism in reporter assay. O00482. HEK293T StAR-luciferase reporter, LRH-1 transfected, 24 h. inhibition, % at 3.6 µM. actives 0.13% (n = 360,000);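 active = inhibition above the mean inhibition of all tested compounds plus 3 SD, cut at about 73% in these data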
NCOA2 inhibitor = human SRC2 (NCOA2) inhibition; Q15596; HEK293 GAL4-SRC2 luciferase reporter, luminescence; inhibition, % at 9 µM; actives 0.17% (n = 370,000); AID 651957;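 active = inhibition above the mean inhibition of all tested compounds plus 3 SD, set per campaign, cut at about 52% in these data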
NCOA1 inh = human NCOA1 inhibition | HEK293 GAL4-SRC1 luciferase reporter, luminescence | inhibition, % at 3.6 µM | actives 0.12% (n = 360,000);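 active = inhibition above the campaign mean plus 3 SD, with each screening campaign given its own cutoff, cut at about 60% in these data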
NCOA3 inh = inhibitors of human steroid receptor coactivator 3 (SRC3); Q9Y6Q9; HEK293 GAL4-SRC3 luciferase reporter, luminescence; actives 0.17% (n = 360,000); inhibition, % at 3.6 µM; AID 588352;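 active = inhibition above a per-campaign cutoff, the mean of all compounds plus 3 SD, cut at about 60% in these data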;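 note: higher means less SRC3-driven luciferase light from the GAL4 reporter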
COUP-TFII inh = inhibitors of human COUP-TFII (NR2F2); actives 0.7% (n = 370,000); inhibition, % at 8.6 µM; HEK293T NGFI-A luciferase reporter, luminescence;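 active = inhibition above a per-plate cutoff, mean inhibition of test wells between control levels plus 3 SD, cut at about 38% in these data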;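 note: cells cotransfected with COUP-TFII expression vector driving the NGFI-A reporter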
Gal4-VP16 ctr = VP16 inhibition counter-screen for COUP-TFII; shares compounds with COUP-TFII inh; actives 25% (n = 2,500); inhibition, % at 8.5 µM; HEK293 Gal4-VP16 luciferase reporter, luminescence; in the data active = inhibition above about 13%
NR2F2 inh conf = COUP-TFII (NR2F2) inhibition, confirmation assay; shares compounds with COUP-TFII inh; HEK293 NGFI-A luciferase reporter, luminescence; inhibition, % at 8.5 µM; actives 45% (n = 2,500);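 active = mean inhibition over three repeats above a set limit taken from the earlier primary screen, cut at about 38% in these data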
Numbers stand for hits; – = inactive; · = no result shown.

SMILES	Efflux pump mplx	LRH-1 inv ag	NCOA2 inhibitor	NCOA1 inh	NCOA3 inh	COUP-TFII inh	Gal4-VP16 ctr	NR2F2 inh conf
c1ccc(-c2nc(N3CCCCCC3)c3ccccc3n2)nc1	–	94.2	–	–	–	38.3	–	–
Cc1cc(CN(C)C(=O)c2cc(COc3ccc4ncccc4c3)on2)on1	–	–	–	–	–	55	–	43
COc1ccc(-c2noc(CCCC(=O)O)n2)cc1	–	–	76.5	–	–	82.8	81.3	80.0
CC(CNC(=O)c1cc(COc2ccc3ncccc3c2)on1)c1ccccc1 (centres undefined)	–	–	–	–	–	46	–	–
Cc1ccc(-c2csc(NC(=O)c3cc([N+](=O)[O-])ccc3N3CCOCC3)n2)cc1	–	–	–	–	–	–	·	·
Cc1ccc(C)c(S(=O)(=O)/N=C2\C=C(NS(=O)(=O)c3ccccc3)C(=O)c3ccccc32)c1	–	–	–	–	–	–	·	·
CC(C)NS(=O)(=O)c1ccc(OCC(=O)N2CCCC2)cc1	–	–	–	–	–	–	·	·
Cc1cccc(Oc2ccccc2NC(=O)CSCC(=O)Nc2cc(C)on2)c1	·	–	–	–	–	–	·	·
Cc1c(/C(O)=C2\C(=O)C(=O)N(CCCN(C)C)C2c2ccccc2)cnn1-c1ccccc1 (centres undefined)	·	–	–	–	–	50.5	–	–
Cc1cccnc1CN1CCN(C(=O)c2cc(COc3ccc4ncccc4c3)on2)CC1	–	–	–	–	–	63	–	38
COc1cc(OC)c(C2C(C(=O)Nc3ccccc3)=C(C)Nc3ncnn32)cc1OC (centres undefined)	–	–	–	–	–	–	·	·
CN(Cc1cccc2ccccc12)C(=O)c1cc(COc2c(F)cccc2F)on1	–	–	–	–	–	–	·	·
COc1ccc(C(=O)CSc2nnc(Cn3cnc4ccccc43)o2)cc1	–	–	–	–	–	60.1	–	40.5
c1ccc(-c2cn(-c3ccccc3)c3[n+]2CCS3)cc1	–	–	–	–	–	–	·	·
Cc1ccc(-n2c(-c3ccccc3)c[n+]3c2CCC3)cc1	–	–	–	–	–	–	·	·
CCC1CCC/C1=N\NC(=O)c1ccccc1C (centres undefined)	–	–	–	–	–	–	·	·
COc1ccc(S(=O)(=O)Nc2cccc3c2O[C@@H](CN(C)CC2CC2)[C@@H](C)CN([C@@H](C)CO)C3=O)cc1	–	–	–	–	–	–	·	·
O=C(NCCc1ccccc1Cl)C1CCC(=O)N(CC2CCCCC2)C1 (centres undefined)	–	–	–	–	–	–	·	·
CC(=O)N(CCc1ccccc1)c1ccc2c(c1)C1CC2CCN1C(=O)OCc1ccccc1 (centres undefined)	·	–	–	–	–	38	–	–
O=C(Nc1ccc(S(=O)(=O)N2CCCCC2)cc1)c1ccc(CN2CCOCC2)cc1	–	–	·	–	–	·	·	·
CCOC(=O)C(=O)N/N=C/c1ccc(F)cc1	–	–	–	–	–	–	·	·
CN(C)C(=O)c1ccc(NC(=O)c2cccc(S(=O)(=O)N3CCCc4ccccc43)c2)cc1	–	–	–	–	–	39	–	–
CCCCCc1ccc(OCCCC[n+]2ccc(C)cc2)c(CCCCC)c1	–	–	–	–	–	56.3	20.6	–
COc1cc(C2C(C#N)=C(N)N(c3cccnc3)C3=C2C(=O)CCC3)ccc1O (centres undefined)	–	–	–	–	–	–	·	·
CC1CCN(c2ccc(-c3cccs3)nn2)CC1	–	–	62.1	–	–	45.1	19.9	42.5
SMILES	Efflux pump mplx	LRH-1 inv ag	NCOA2 inhibitor	NCOA1 inh	NCOA3 inh	COUP-TFII inh	Gal4-VP16 ctr	NR2F2 inh conf
CC(C)(C)c1ccc(-c2cn(-c3ccc(Br)cc3)c3[n+]2CCCS3)cc1	·	83.1	–	–	–	49.7	17.6	–
COc1ccc(OCc2cc(C(=O)N(C)C3CCOCC3)no2)c2ccccc12	–	–	–	–	–	–	·	·
CC(=O)c1ccc(N2CCN(c3ncccn3)CC2)cc1	–	–	–	–	–	–	·	·
CCN(CC)S(=O)(=O)c1cc(NC(=O)Cc2ccsc2)ccc1C	–	–	–	–	–	–	·	·
CSc1ccccc1CNc1nc(NCC2CC2)nc2ccsc12	·	–	–	–	–	52.8	–	–
CC(=O)Nc1ccc(-c2csc(Nc3cc(C)ccn3)n2)cc1	–	–	–	–	–	53	–	–
O=C(OCCN1C(=O)c2cccc3c(N4CCOCC4)ccc(c23)C1=O)c1ccccc1Cl	–	–	–	–	–	66	–	–
CCc1ccc(-c2cn3nc(C)c(C)nc3n2)cc1	–	–	59.2	–	–	47.0	–	–
CCOc1ccc(Oc2ccccc2NC(=O)CSCC(=O)Nc2cc(C)on2)cc1	–	–	–	–	–	50.5	–	38.0
COC(=O)[C@@]12C[C@@H](CC(=O)N3CCC(c4ccccc4)CC3)C(=O)N(Cc3ccco3)C1=CCC(C)(C)C2	·	–	–	·	·	–	·	·
CCN(CC)S(=O)(=O)c1ccc(NC(=O)c2ccc(CN3CCOCC3)cc2)cc1	–	–	–	–	–	71	–	64
O=C(Nc1ccc(S(=O)(=O)N2CCCC2)cc1)c1ccc(CN2CCOCC2)cc1	–	–	–	–	–	63	–	48
Cc1ccccc1-n1c(C)c(C#N)c(=O)c(-[n+]2ccccc2)c1[S-]	–	–	–	–	–	–	·	·
O=C(Cn1cnc2ccccc21)Nc1ccc(SC(F)F)cc1	–	–	–	–	–	70	–	46
Cc1oc(-c2ccc(Cl)cc2)nc1CN1CCCC(C(=O)NC2CC2)C1 (centres undefined)	–	–	–	–	–	–	·	·
CCOc1ccc(Br)cc1/C(C)=N\NC1=NCCN1	–	–	–	–	–	45	–	–
Cc1ccc(C(=O)NNC(=S)Nc2cccc3ccccc23)s1	–	–	–	–	–	–	·	·
COc1ccc(C(C#N)N2CCOCC2)cc1 (centres undefined)	–	–	–	–	–	–	·	·
CN(C)S(=O)(=O)c1ccc(N2CCCC2)c(C(=O)NCCc2ccc(F)cc2)c1	–	–	–	–	–	–	·	·
FC(F)(F)c1nc(N2CCCC2)ncc1-c1nnnn1-c1ccc(Cl)cc1	–	–	–	–	–	38.3	–	–
CCCCCOc1ccc(/C(C)=N/NC2=NCCN2)cc1	–	–	–	–	–	–	·	·
FC(F)(F)c1cnc(NNC(=S)Nc2ccc(Cl)cc2)c(Cl)c1	–	–	–	–	–	–	·	·
COc1cccc(C(=O)Oc2ccc3ccc(O)cc3c2)c1	–	·	·	·	·	·	·	·
COc1ccc(S(=O)(=O)N2CCOCC2)cc1NC(=O)C1CCCN1C(=O)c1cccs1 (centres undefined)	–	–	–	–	–	–	·	·
O=C(c1cc(COc2ccc3ncccc3c2)on1)N1CCCC(O)C1 (centres undefined)	–	–	–	–	–	–	·	·
O=C(NC1CCCCCCC1)c1cc(COc2ccc3ncccc3c2)on1	·	–	–	–	–	62	–	63
